Assay results published in ChEMBL document CHEMBL3988442, “University of Dundee, Small-Polar-MMV Screening Library” (2021).
Out of some 48,000 compounds screened, about 13,000 (27%) showed an effect of 50% or more. This is one part of the list.

System: Wolbachia pipientis
Experiment: Anti-Wolbachia Cell-Based Screen
Type: functional
Design: scale not given: in the data most compounds retested in dose-response had high values
Settings: 5 µM

Going from CCN(Cc1cccc(C)c1)Cc1nc2c(cnn2C)c(=O)[nH]1 to CCN(Cc1cccc(Cl)c1)Cc1nc2c(cnn2C)c(=O)[nH]1, the “Percent Effect” value falls from 145.1% to 6.587%.

First: CN(Cc1nc2c(cnn2C)c(=O)[nH]1)Cc1ccccc1Cl
Second: CCN(Cc1nc2c(cnn2C)c(=O)[nH]1)Cc1ccccc1Cl
The “Percent Effect” value of the first is lower: -1.712% for the first, 128.5% for the second.

First: CN(CCCc1ccccc1)Cc1nc2c(cnn2C)c(=O)[nH]1
Second: CC(C)CN(CCc1ccccc1)Cc1nc2c(cnn2C)c(=O)[nH]1
The “Percent Effect” value of the first is lower: -1.148% for the first, 122.3% for the second.

First: Cc1cccc(CN(C)Cc2nc3c(cnn3C)c(=O)[nH]2)c1
Second: CC(C)N(Cc1cccc(F)c1)Cc1nc2c(cnn2C)c(=O)[nH]1
The “Percent Effect” value of the first is higher: -4.984% for the first, -9.693% for the second.

Going from CC(C)N(Cc1cccc(Cl)c1)Cc1nc2c(cnn2C)c(=O)[nH]1 to CCN(Cc1cccc(F)c1)Cc1nc2c(cnn2C)c(=O)[nH]1, the “Percent Effect” value falls from 119.9% to 117.6%.

First: CCN(Cc1nc2c(cnn2C)c(=O)[nH]1)Cc1ccccc1C
Second: CCN(Cc1ccccc1)Cc1nc2c(cnn2C)c(=O)[nH]1
The “Percent Effect” value of the first is lower: -3.933% for the first, 106.9% for the second.

Going from CC(C)CN(Cc1nc2c(cnn2C)c(=O)[nH]1)C(C)C to CCN(Cc1nc2c(cnn2C)c(=O)[nH]1)c1ccccc1C, the “Percent Effect” value rises from -8.165% to -6.85%.

Compared with Cc1ccc(NCc2ccc(C#N)cc2)c(CN(C)C)c1, CN(C)c1ccc(CNc2cncc(-n3cccn3)n2)cc1 is higher in “Percent Effect” value: -4.346% for the first, 6.951% for the second.

Going from N#CCCN(Cc1ccccn1)C(=O)Nc1cccnc1 to CCN(C)c1ccc(C(=O)NCCCc2ccccn2)cn1, the “Percent Effect” value rises from -3.639% to 1.401%.

Compared with CC(O)CC(C)(C)CNS(=O)(=O)c1cccc(Cl)c1C#N (stereo unspecified), CCN(CC)S(=O)(=O)c1ccc(NC(=O)C(C)(C)C)cc1 is lower in “Percent Effect” value: -3.91% for the first, -6.648% for the second.

First: O=C(CN1C(=O)CCNC1=O)N1CCOC(c2ccc(F)cc2)C1 (stereo unspecified)
Second: CC(CC(=O)N1CCN(c2cnccn2)CC1)c1ccc(F)cc1 (stereo unspecified)
The “Percent Effect” value of the first is higher: 13.31% for the first, 3.505% for the second.

First: CCN(CC(=O)NC(C)C)S(=O)(=O)N1CCCC(C)C1 (stereo unspecified)
Second: CCS(=O)(=O)CCNC(=O)[C@@]12CNC[C@@H]1CN(C1CCCC1)C2
The “Percent Effect” value of the first is lower: -4.686% for the first, 17.06% for the second.

Going from CC(=O)c1c(F)cccc1N1CCC(CS(N)(=O)=O)CC1 to NC(=O)C1CCN(C(=O)c2cccc(OCc3cscn3)c2)CC1, the “Percent Effect” value falls from -2.597% to -9.747%.

First: CN(Cc1ccc([S+](C)[O-])cc1)c1ccc(Cl)cn1 (stereo unspecified)
Second: CCOCc1ccc(CNc2nc(OC)ncc2Cl)cc1
The “Percent Effect” value of the first is lower: -11.61% for the first, -6.174% for the second.

Going from Cn1ncc2c(=O)[nH]c(CN(Cc3cccc(F)c3)C3CC3)nc21 to O=C(NC[C@H]1COCc2nc3cc(F)ccc3n21)c1cccnc1, the “Percent Effect” value falls from 7.175% to -2.363%.

Compared with CC(C)CN1C(=O)CC[C@H]2CN(Cc3ncc[nH]3)CC[C@H]21, CC(NCCN1CCC(N(C)C)CC1)c1ccc(F)cc1N(C)C (stereo unspecified) is lower in “Percent Effect” value: -0.2124% for the first, -1.854% for the second.

Compared with Cc1noc(Cl)c1CC(=O)NCC(C)(O)c1ccc(F)cc1F (stereo unspecified), Cc1cc(C)c(CNC(=O)NCCNc2cnccn2)c(=O)[nH]1 is higher in “Percent Effect” value: 5.104% for the first, 6.343% for the second.

First: CN(Cc1nc(-c2cccnc2)no1)C(=O)c1c2c(nn1C)CCCC2
Second: O=C(Cc1ccc2c(c1)OCO2)N1CCN(c2cnccn2)CC1
The “Percent Effect” value of the first is lower: -6.1% for the first, -5.983% for the second.

First: CCOCc1ccc(CNc2cncc(-n3cccn3)n2)cc1
Second: COCc1ccc(CNc2cncc(-n3cccn3)n2)cc1
The “Percent Effect” value of the first is higher: 106.2% for the first, 105.5% for the second.

Compared with NS(=O)(=O)Cc1ccc(CNc2cncc(-n3cccn3)n2)cc1, CNS(=O)(=O)Cc1ccc(CNc2cncc(-n3cccn3)n2)cc1 is lower in “Percent Effect” value: 114% for the first, 3.239% for the second.

Compared with CC(C)COc1cncc(NCc2nnc3ccccn23)n1, CC(C)OCc1ccc(CNc2cncc(-n3cccn3)n2)cc1 is higher in “Percent Effect” value: -11.09% for the first, 123.9% for the second.

Going from O=C1CN(c2ccc(CNc3cncc(-n4cccn4)n3)cc2)CCN1 to COC(=O)Nc1ccc(CNc2cncc(-n3cccn3)n2)cc1, the “Percent Effect” value rises from 17.5% to 97.69%.

First: Cc1cnn(CC(C)NCc2ccc(-n3cccn3)cc2)c1 (stereo unspecified)
Second: CC(CNc1cncc(-n2cccn2)n1)N(C)c1ccccc1 (stereo unspecified)
The “Percent Effect” value of the first is higher: 9.413% for the first, 0.6159% for the second.

Going from CN(C)C(=O)C1CCN(c2cncc(-n3cccn3)n2)CC1 to CN(C)c1cc(CNc2cncc(-n3cccn3)n2)ccn1, the “Percent Effect” value rises from 6.063% to 94.25%.

Compared with CCOCCOCc1cccc(CNc2cncc(-n3cccn3)n2)c1, OCc1ccncc1NCc1cnc(-c2ccccn2)s1 is lower in “Percent Effect” value: 5.599% for the first, -4.749% for the second.

First: Cc1cc(N2C[C@H](C3CC3)[C@@H](N)C2)nc(N2CCCCC2)n1
Second: Cc1cc2n(n1)CC(CNC1CCN(c3ccccn3)CC1)CN2 (stereo unspecified)
The “Percent Effect” value of the first is higher: 11.86% for the first, 4.836% for the second.

First: CC(C)c1cc(N2CCC(N(C)C)C2)n2nccc2n1 (stereo unspecified)
Second: Cn1ccc(C(=O)N2C[C@@H]3CCN(c4cccnc4)C[C@@H]3C2)n1.O=C(O)C(F)(F)F
The “Percent Effect” value of the first is higher: 10.32% for the first, -11% for the second.

Compared with O=C1OCCN1Cc1ccc(C(F)(F)F)cc1F, Cc1ccc(C(=O)N2C[C@@H]3[C@@H](C2)OCC(=O)N3Cc2cccnc2)o1.O=C(O)C(F)(F)F is higher in “Percent Effect” value: -29.22% for the first, -3.343% for the second.

First: CCNc1ncc(C(=O)NC(c2ccccc2)c2ccco2)cn1 (stereo unspecified)
Second: CCS(=O)(=O)c1ccc2oc([C@H]3CCN(Cc4ccccc4)C3)nc2c1
The “Percent Effect” value of the first is higher: -3.465% for the first, -9.259% for the second.

First: COCCN(Cc1sccc1C)Cc1nccn1CCOC
Second: C/C=C(\C)CN(CCN1CCOCC1)Cc1ccco1
The “Percent Effect” value of the first is lower: 4.16% for the first, 118.7% for the second.

Going from O=C(CCSc1ccc(F)cc1)N1CCN(c2cnccn2)CC1 to O=C(CCSc1ccccc1F)N1CCN(c2cnccn2)CC1, the “Percent Effect” value rises from -10.65% to 4.662%.

Compared with O=C(CCOc1ccc(Br)cc1)N1CCN(c2cnccn2)CC1, O=C(CCOc1cccc(Cl)c1)N1CCN(c2cnccn2)CC1 is lower in “Percent Effect” value: 108.9% for the first, 103.8% for the second.

Going from O=C(CCOc1ccccc1Cl)N1CCN(c2cnccn2)CC1 to O=C(COc1ccc(Cl)cc1)N1CCN(c2cnccn2)CC1, the “Percent Effect” value rises from 81.46% to 138.2%.

Compared with Cc1nn(CC(=O)N2CCN(c3cnccn3)CC2)c(C)c1Cl, O=C(c1ccc(-n2cc(Br)cn2)cc1)N1CCN(c2cnccn2)CC1 is higher in “Percent Effect” value: 4.895% for the first, 12.88% for the second.

Compared with CSCc1cccc(S(=O)(=O)NCCCO)c1, CS(=O)(=O)CC(=O)N(CCN1CCOCC1)Cc1ccco1 is lower in “Percent Effect” value: -5.091% for the first, -25.1% for the second.

First: CS(=O)(=O)CCN(CC1CCCO1)C1CCCC1 (stereo unspecified)
Second: O=C(C[C@@H]1COC[C@H]2CN(C3CCCC3)C[C@@H]12)N1CCCCO1.O=C(O)C(F)(F)F
The “Percent Effect” value of the first is lower: -6.798% for the first, 2.72% for the second.

Compared with CC(NCc1cn(CCC(N)=O)c2ccccc12)c1nncn1C (stereo unspecified), CC(C(=O)NCc1ccc(F)cc1)N(C)CCN1CCOCC1 (stereo unspecified) is higher in “Percent Effect” value: -5.557% for the first, 8.931% for the second.

First: Cc1ccc2c(n1)N(CCN(C)C)CCN(C(=O)c1ccoc1)C2.O=C(O)C(F)(F)F.O=C(O)C(F)(F)F
Second: Cc1ccc2c(n1)N(CCN(C)C)CCN(C(=O)c1cccs1)C2.O=C(O)C(F)(F)F.O=C(O)C(F)(F)F
The “Percent Effect” value of the first is higher: 2.564% for the first, -13.61% for the second.

Compared with Cc1ccoc1C(=O)N1Cc2c(Cn3ccnc3)nn(C)c2C1.O=C(O)C(F)(F)F, Cc1ccoc1C(=O)N1C[C@@H]2[C@@H](C1)OCC(=O)N2Cc1cccnc1.O=C(O)C(F)(F)F is lower in “Percent Effect” value: 12.61% for the first, 8.295% for the second.

First: Cc1ccc(C(=O)N2CCn3cc(CN(C)Cc4ccco4)nc3C2)o1.O=C(O)C(F)(F)F
Second: Cc1ccc(C(=O)N2CCc3ccc(=O)n(CCN(C)C)c3CC2)o1.O=C(O)C(F)(F)F
The “Percent Effect” value of the first is lower: -7.52% for the first, 107.1% for the second.

Compared with CN(C)CCOc1ccccc1N1CCN(C(=O)c2ccoc2)CC1, CN(C)CCn1c2c(ccc1=O)CCN(C(=O)c1ccoc1)CC2.O=C(O)C(F)(F)F is higher in “Percent Effect” value: -4.916% for the first, 107.6% for the second.

First: CN(C)CCn1c2c(ccc1=O)CCN(C(=O)c1cccs1)CC2.O=C(O)C(F)(F)F
Second: Cc1ccoc1C(=O)N1CCc2ccc(=O)n(CCN(C)C)c2CC1.O=C(O)C(F)(F)F
The “Percent Effect” value of the first is higher: 111.2% for the first, 99.37% for the second.

First: CCc1nc(CC(=O)N2CCC(C(=O)N(CC)CC)CC2)cs1
Second: CC(=O)NCC(=O)N(CCN1CCOCC1)Cc1ccco1
The “Percent Effect” value of the first is higher: 9.803% for the first, -7.485% for the second.

Compared with Cc1ccc(C(=O)N2CCN(CCC(C)(C)C)CC2)c(=O)[nH]1, Cn1ccnc1CN1CCC2(CC(=O)N(c3ccsc3)C2)C1.O=C(O)C(F)(F)F (stereo unspecified) is higher in “Percent Effect” value: -8.325% for the first, 6.522% for the second.

Compared with OCC(O)CN(CCN1CCOCC1)Cc1ccco1 (stereo unspecified), CN(C)CCN1CCOCC2(C1)CN(Cc1ccco1)CCO2.O=C(O)C(F)(F)F.O=C(O)C(F)(F)F.O=C(O)C(F)(F)F (stereo unspecified) is lower in “Percent Effect” value: 99.07% for the first, 27% for the second.

First: O=C(NCc1ccccc1)N1CCC2(CC(=O)N(c3ccsc3)C2)C1 (stereo unspecified)
Second: O=C(NCc1cccc(F)c1)N1CCC2(CC(=O)N(c3ccsc3)C2)C1 (stereo unspecified)
The “Percent Effect” value of the first is lower: -8.501% for the first, 6.273% for the second.

First: O=C(NCc1cccnc1)N1CCC2(CC(=O)N(c3ccsc3)C2)C1.O=C(O)C(F)(F)F (stereo unspecified)
Second: O=C(NCc1ccccc1)N1CCC2(CC(=O)N(c3ccccc3)C2)C1 (stereo unspecified)
The “Percent Effect” value of the first is lower: 89.85% for the first, 115.5% for the second.

Compared with CC(=O)Nc1ccc(CNC2CCCSC2)cc1 (stereo unspecified), Cc1occc1C(=O)N1C[C@H]2CCCC(OCc3cccnc3)[C@H]2C1.O=C(O)C(F)(F)F (stereo partly specified) is higher in “Percent Effect” value: -9.842% for the first, -5.108% for the second.

Compared with Cn1ccc(C(=O)N2C[C@@H]3OCCN(c4ncccn4)[C@@H]3C2)n1.O=C(O)C(F)(F)F, Cc1occc1C(=O)N1C[C@@H]2OCCN(c3ncccn3)[C@@H]2C1.O=C(O)C(F)(F)F is higher in “Percent Effect” value: 98.93% for the first, 117.5% for the second.

First: Cc1cccc(C(=O)N2C[C@@H]3OCCN(c4ncccn4)[C@@H]3C2)n1.O=C(O)C(F)(F)F.O=C(O)C(F)(F)F
Second: Cc1ccccc1C(=O)N1C[C@@H]2OCCN(c3ncccn3)[C@@H]2C1.O=C(O)C(F)(F)F
The “Percent Effect” value of the first is lower: -4.674% for the first, 105.7% for the second.

With Cc1occc1C(=O)N1C[C@@H]2[C@@H](C1)OCC(=O)N2Cc1cccnc1.O=C(O)C(F)(F)F the “Percent Effect” value was -5.789%.
